43 compounds from PubChem BioAssay (Tox21) can be followed below.

In assay [1] the target is Acetylcholinesterase (Homo sapiens) (UniProt P22303). Nature of the assay: Acetylcholinesterase (AChE) small molecule antagonists: colormetric cell-based qHTS assay (AID 1347395). Further: nearly all actives have a fitted effect of over 30% in size. In short, it runs like this:
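Colorimetric readout: DTNB quantifies thiocholine from acetylthiocholine hydrolysed by endogenous AChE of SH-SY5Y cells (2,000/well, plated overnight). Compound pretreatment 30 min, substrate incubation 90 min, both 37 C.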

Assay [2] has the same target. The assay is described as follows: Acetylcholinesterase (AChE) small molecule antagonists: enzyme-based qHTS assay (AID 1347397). Further: nearly all actives have a fitted effect of over 55% in size. The settings on record: Potency: AChE enzyme activity inhibition; outcome: AChE enzyme activity inhibition. An outline of the steps: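 Compound or DMSO vehicle was pin-transferred onto recombinant human AChE (50 mU/mL as dispensed) and left 30 min at room temperature. Acetylthiocholine with DTNB then started the reaction, read colorimetrically 10 min later.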
A general note: Quantitative high-throughput screening tests each substance at several concentrations.

Assay [3] shares this target. The assay is described as follows: Acetylcholinesterase (AChE) small molecule antagonists: enzyme-based qHTS assay with human liver microsomes (AID 1347399). Further: nearly all actives have a fitted effect of over 60% in size. The following applies: Potency: qHTS inhibition; outcome: qHTS inhibition. In short, it runs like this:
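Recombinant human AChE (50 mU/mL in the enzyme mix) and human liver microsomes (0.25 mg/mL final) were preincubated with compound and NADPH (0.25 mg/mL final) for 30 min at 37 C. Acetylthiocholine/DTNB was then added; thiocholine was read colorimetrically after 10 min at room temperature.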

Values without a mark were called inactive. Results filed as inconclusive are left out. Active and inactive are the calls of the source. The call rests on the fitted dose curve.
On the % scale 0 is the no-effect control and ±100 the full control effect; potency means the concentration at half of the fitted maximal effect.

Chain of Acetylcholinesterase (Homo sapiens) (P22303 whole entry, looked up): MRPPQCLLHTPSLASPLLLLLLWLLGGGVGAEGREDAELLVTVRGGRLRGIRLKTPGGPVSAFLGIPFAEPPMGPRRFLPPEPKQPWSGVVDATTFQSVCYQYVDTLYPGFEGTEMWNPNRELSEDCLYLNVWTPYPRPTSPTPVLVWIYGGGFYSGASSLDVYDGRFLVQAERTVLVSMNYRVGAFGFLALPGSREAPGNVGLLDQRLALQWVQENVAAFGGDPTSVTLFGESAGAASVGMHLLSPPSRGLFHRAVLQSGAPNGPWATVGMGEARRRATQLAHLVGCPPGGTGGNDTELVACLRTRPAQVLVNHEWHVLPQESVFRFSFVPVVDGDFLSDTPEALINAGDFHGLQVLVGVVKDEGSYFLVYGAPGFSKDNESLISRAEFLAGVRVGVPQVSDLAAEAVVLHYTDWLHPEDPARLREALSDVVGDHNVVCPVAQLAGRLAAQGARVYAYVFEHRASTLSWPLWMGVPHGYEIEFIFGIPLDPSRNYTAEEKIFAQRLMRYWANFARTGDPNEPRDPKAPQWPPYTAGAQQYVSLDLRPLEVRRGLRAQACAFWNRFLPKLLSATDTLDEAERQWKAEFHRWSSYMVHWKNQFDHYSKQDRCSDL

Regarding `CCCCCCCCCCCCN(CCO)CCO`, the Potency result in assay [1], in assay [2] and in assay [3] was “inactive” each time.
Take `COc1ccc(-c2cc(=S)ss2)cc1`: the Potency entry in assay [1], in assay [2] and in assay [3] was “inactive” throughout.
For the compound `CC(=O)Oc1cccc(C)c1`, the Potency result in assay [1], in assay [2] and in assay [3] was “inactive” in each case.
In the case of `CCCCOc1cc(C(=O)OCCN(CC)CC)ccc1N`, the Potency entry in assay [1], in assay [2] and in assay [3] was “inactive” in each case.
For the compound `O=C(O)c1cccc(-c2noc(-c3ccccc3F)n2)c1`, the Potency entry in assay [1], in assay [2] and in assay [3] was “inactive” each time.
Regarding `COc1cc(C(C)=O)ccc1OCCCN1CCC(c2noc3cc(F)ccc23)CC1`, in assay [1], the Potency is 19.5 µM (active). The Potency entry in assay [2] and in assay [3] was “inactive” throughout.
As for `CN(C)[C@@H](CCOc1cccc2ccccc12)c1ccccc1`, the Potency result in assay [1], in assay [2] and in assay [3] was “inactive” throughout.
Take `c1ccc(CCCc2ccccn2)cc1`: the Potency result in assay [1], in assay [2] and in assay [3] was “inactive” in each case.
In the case of `N#Cc1cscn1`, the Potency entry in assay [1], in assay [2] and in assay [3] was “inactive” throughout.
On to `CN1C(=O)c2ccc([N+](=O)[O-])cc2C1=O`, for which the Potency entry in assay [1], in assay [2] and in assay [3] was “inactive” each time.
On to `CCN(CC)C(=O)c1cc(S(=O)(=O)Cc2ccccc2)c(N2CCC(c3ccccc3)CC2)cc1N(CC)CCN(C)C`, for which the Potency entry in assay [1], in assay [2] and in assay [3] was “inactive” throughout.
For `CCN(CC)CCNC(=O)COc1ccc(OC)cc1`, the Potency result in assay [1], in assay [2] and in assay [3] was “inactive” throughout.
For the compound `CCN(CC)CCOCCOC(=O)C1(c2ccccc2)CCCC1`, the Potency result in assay [1], in assay [2] and in assay [3] was “inactive” in each case.
In the case of `CC(CN)CC(C)(C)CCN` (centres undefined), the Potency result in assay [1], in assay [2] and in assay [3] was “inactive” each time.
For the compound `CCN(CC)c1ccc2c(-c3ccccc3C(=O)O)c3ccc(=[N+](CC)CC)cc-3oc2c1`, the Potency entry in assay [1], in assay [2] and in assay [3] was “inactive” each time.
With `CN(C(=O)c1c(O)c2ccccc2n(C)c1=O)c1ccccc1`, the Potency entry in assay [1], in assay [2] and in assay [3] was “inactive” each time.
`CCCCCCCCCCCCCCCCCC[N+](C)(C)C`: the Potency entry in assay [1] and in assay [3] was “inactive” each time. Besides, the Potency in assay [2] is 63.5 µM (active).
Turning to `Cc1ccc(NC(=O)c2ccc(CN3CCN(C)CC3)cc2)cc1Nc1nccc(-c2cccnc2)n1`, the Potency result in assay [1], in assay [2] and in assay [3] was “inactive” throughout.
As to `Cc1nccn1-c1ccc(Sc2cccc(C3(C(N)=O)CCOCC3)c2)cc1`, the call in assay [1], in assay [2] and in assay [3] was inactive.
For `Cc1ccc(C2OC[C@@H]3OC(c4ccc(C)cc4)O[C@H]([C@H](O)CO)[C@@H]3O2)cc1` (some centres undefined), the Potency result in assay [1], in assay [2] and in assay [3] was “inactive” each time.
`CCCCOC(=O)CC`: the Potency entry in assay [1], in assay [2] and in assay [3] was “inactive” each time.
Regarding `CNC(=O)c1c(I)c(NC(C)=O)c(I)c(C(=O)O)c1I`, the Potency entry in assay [1], in assay [2] and in assay [3] was “inactive” throughout.
For the compound `C=CN1CCCCCC1=O`, the Potency result in assay [1], in assay [2] and in assay [3] was “inactive” throughout.
Consider `CCCCCN=C(N)N/N=C/c1c[nH]c2ccc(OC)cc12`, for which the Potency entry in assay [1], in assay [2] and in assay [3] was “inactive” in each case.
Regarding `CCN(CC)C(C)CN1c2ccccc2Sc2ccccc21` (centres undefined), the Potency result in assay [1], in assay [2] and in assay [3] was “inactive” throughout.
With `COc1ccc(C(=O)Nc2ccccc2)cc1[N+](=O)[O-]`, the Potency in assay [1] was 35.9 µM (active). The Potency result in assay [2] and in assay [3] was “inactive” in each case.
For `CCC(C)NC(N)=O` (centres undefined), the Potency result in assay [1], in assay [2] and in assay [3] was “inactive” throughout.
In the case of `C[Si](C)(C)C`, the Potency result in assay [1], in assay [2] and in assay [3] was “inactive” in each case.
For `CCCCCCc1ccc(N)cc1`, the Potency entry in assay [1], in assay [2] and in assay [3] was “inactive” in each case.
Take `CN(C)CC/C=C1\c2ccccc2Sc2ccc(Cl)cc21`: the Potency entry in assay [1], in assay [2] and in assay [3] was “inactive” each time.
With `C=CCSCC1Nc2cc(Cl)c(S(N)(=O)=O)cc2S(=O)(=O)N1` (centres undefined), the Potency result in assay [1], in assay [2] and in assay [3] was “inactive” throughout.
In the case of `CCN1CCN(c2cc3c(cc2F)c(=O)c(C(=O)O)cn3C2CC2)CC1`, the Potency result in assay [1], in assay [2] and in assay [3] was “inactive” each time.
As to `O=S(=O)(O)SSS(=O)(=O)O`, the Potency in assay [1], in assay [2] and in assay [3] was 71 µM (active) throughout.
In the case of `O=C(CCBr)N1CCN(C(=O)CCBr)CC1`, the Potency result in assay [1], in assay [2] and in assay [3] was “inactive” each time.
As to `N#CSCC(=O)O`, the Potency entry in assay [1], in assay [2] and in assay [3] was “inactive” throughout.
For the compound `c1csc(SSc2cccs2)c1`, the Potency result in assay [1], in assay [2] and in assay [3] was “inactive” in each case.
On to `Nc1ccn(C2CO[C@H](CO)O2)c(=O)n1` (some centres undefined), for which the Potency entry in assay [1], in assay [2] and in assay [3] was “inactive” in each case.
As for `COc1cc2c(Nc3ccc(Br)cc3F)ncnc2cc1OCC1CCN(C)CC1`, the Potency result in assay [1], in assay [2] and in assay [3] was “inactive” in each case.
Consider `Cc1cccc(N(C)C)c1`, for which the Potency result in assay [1], in assay [2] and in assay [3] was “inactive” in each case.
For `Cc1cc(O)c2ccccc2c1O`, the Potency result in assay [1], in assay [2] and in assay [3] was “inactive” in each case.
With `CN(C)CCN1C(=O)c2ccccc2N(C)c2ccccc21`, the Potency entry in assay [1], in assay [2] and in assay [3] was “inactive” each time.
Turning to `CN(C[C@@H](CC[N+]12CCC(C3CCCCC3)(CC1)CC2)c1ccc(Cl)c(Cl)c1)C(=O)c1cc(C(F)(F)F)cc(C(F)(F)F)c1`, the outcome in assay [1] and in assay [3] was inactive. The Potency in assay [2] is 7.96 µM (active).
Take `C[n+]1cc2c3c(ccc2c2ccc4cc5c(cc4c21)OCO5)OCO3`: the Potency was 10.7 µM (active) in assay [1] and 16.9 µM (active) in assay [2]. For the same compound, the activity change, negative = inhibition in assay [3] was -3.24% [at 23.6 µM].
